ER stress death = ER stress cell death inhibition | 48,000 compounds, 0.33% hits | relative survival (cellular ATP), % at 15 µg/mL (by protocol) | AID 1010 | CSM14.1 thapsigargin ER stress survival, ATP luminescence;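 active means survival measured by cellular ATP above 50% at 15 µg/ml in the first screen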;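 further: cell death triggered by about 15 µM thapsigargin; ATP read 24 h after thapsigargin was added; plate controls were thapsigargin with DMSO for no effect and DMSO without thapsigargin for full effect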
An asterisk follows results filed as active. Shown is part of a subset that was picked to be rich in hits.

SMILES | ER stress death
N#CCC(=O)N1CCN(C(c2ccccc2)c2ccccc2)CC1 | -4
O=C1C2C3c4ccccc4C(CO)(c4ccccc43)C2C(=O)N1c1ccc(Cl)c(Cl)c1 (stereo not given) | 3
O=C1CCCC2=C1C(c1ccc(F)cc1)Nc1ccc(C(=O)c3ccccc3)cc1N2 (stereo not given) | 4
O=C(O)COc1ccccc1/C=N/NC(=O)/C(=C\c1ccc2c(c1)OCO2)NC(=O)c1ccccc1 | -4
CCOC(=O)c1c(C)nc(C)c(C(=O)OCC)c1-c1ccccc1 | 4
Cc1cc(C)nc(/N=C(/N)Nc2ccc(S(=O)(=O)Nc3nccc(C)n3)cc2)n1 | 6
COc1ccc(C(CC(=O)c2ccc(C)cc2)Nc2ccc(I)cc2)cc1OC (stereo not given) | -1
O=C(/C=C/c1ccc([N+](=O)[O-])o1)c1ccc(Br)cc1 | 4
O=C1CC(c2ccccc2)CC2=C1C(c1c(F)cccc1Cl)Nc1ccccc1N2 (stereo not given) | 105*
COc1ccc(CNC(=O)COc2ccccc2)cc1 | 8
COc1ccc2ccccc2c1-c1nnc2ccc(C(F)(F)F)cn12 | 60*
CCOc1ccc(CN2CCN(C(=O)c3ccc([N+](=O)[O-])cc3)CC2)cc1 | -2
COc1ccc(C2CC(=O)C3=C(C2)Nc2ccccc2NC3c2ccccc2Cl)cc1 (stereo not given) | 101*
O=C(NCCNC(=O)c1cccs1)c1cccs1 | 4
COc1ccc(CCNC(=O)C2CCCCC2C(=O)O)cc1 (stereo not given) | 8
CCN(CC)c1ccc(Nc2nc(-c3c(C)nc4ccccn34)cs2)cc1 | 44
O=C1C(=O)N(CCO)C(c2cccc(F)c2)/C1=C(\O)c1ccccc1 (stereo not given) | 15
COc1ccc(C2CC(=O)C3=C(C2)Nc2ccccc2NC3c2c(F)cccc2Cl)cc1 (stereo not given) | 1
CCCC(=O)NC(c1ccc(Cl)cc1)c1ccc2cccnc2c1O (stereo not given) | 11
O=C(Nc1ccccc1[N+](=O)[O-])c1cc(-c2cccs2)nc2ccccc12 | 4
COc1ccc(C2Nc3ccc(C(=O)c4ccccc4)cc3NC3=C2C(=O)CCC3)c(OC)c1 (stereo not given) | 3
CCSc1nc2ccc(N)cc2s1 | -2
O=C(N/N=C/c1cc(Br)c(Br)o1)C(O)(c1ccccc1)c1ccccc1 | 3
C=CCN(c1ccc(C(=O)O)cc1)S(=O)(=O)/C=C/c1ccccc1 | 4
CCn1c2ccccc2c2cc(CN3CCN(Cc4ccc(OC)c(Br)c4)CC3)ccc21 | 2
SMILES | ER stress death
C=CCON/C(CCC)=C1/C(=O)CC(C)(C)CC1=NC | 6
COc1ccc(CN2CCN(C(=O)c3ccc(-c4ccccc4)cc3)CC2)c(OC)c1 | 129*
O=C(c1cccc(F)c1)N1CCN(Cc2cccc(F)c2)CC1 | 6
O=C(c1cccs1)N1CCN(Cc2ccc(Cl)cc2)CC1 | -4
O=C(Nc1ccccc1[N+](=O)[O-])C1C(c2ccccc2)C1(Cl)Cl (stereo not given) | 8
O=C(/C=C/c1ccc2c(c1)OCO2)c1ccc(Br)cc1 | 4
O=C(c1cccnc1)N1CCN(C(=O)C(c2ccccc2)c2ccccc2)CC1 | 4
COc1ccc(C2CC(=O)C3=C(C2)Nc2ccccc2NC3c2cccc(Oc3ccccc3)c2)cc1OC (stereo not given) | 85*
CCOc1ccccc1NC(=O)c1c(NC(=O)c2ccc(C)cc2)sc2c1CCCC2 | 6
COc1ccccc1CNC(=O)c1ccc(OC)c(OC)c1 | 11
CC1(C)CC(=O)C2=C(C1)Nc1ccccc1N(C(=O)c1ccccc1)C2c1ccc(C#N)cc1 (stereo not given) | 16
Cc1ccc(C)c(OCC(O)CN2CC(C)CC(C)C2)c1 (stereo not given) | -3
O=C(c1ccc(F)cc1)N1CCN(Cc2cccc(Oc3ccccc3)c2)CC1 | 32
COc1ccc(C2CC(=O)C3=C(C2)Nc2ccccc2NC3c2ccc(OC)c(OC)c2)cc1 (stereo not given) | 12
COC(=O)C1=C(C)NC2=C(C(=O)CC(c3ccccc3)C2)C1c1ccc(Cl)cc1 (stereo not given) | 0
CCOC(=O)C1=C(O)/C(=C/c2ccc(OC)cc2)SC1=Nc1ccccc1 | 10
O=C(Nc1cccc(C(F)(F)F)c1)C1C2CC/C=C\CCC21 (stereo not given) | -3
CS(=O)(=O)N(CC(=O)O)c1cccc(C(F)(F)F)c1 | 4
CCC1CCc2c(sc(NC(=O)c3ccc4c(c3)OCO4)c2C(=O)OC)C1 (stereo not given) | -3
O=C1CC(c2ccccc2)CC2=C1C(c1ccc(F)cc1)Nc1ccccc1N2 (stereo not given) | 8
CCOc1ccc(-c2nnc(-c3ccc4c(c3)OCO4)o2)cc1 | 8
COc1ccc(C2/C(=C(\O)c3ccccc3)C(=O)C(=O)N2CCCCCC(=O)O)cc1OC (stereo not given) | 7
COc1ccc(OC)c(CN2CCN(C(=O)c3ccc(OC)c(OC)c3)CC2)c1 | -5
CCc1ccc(CN2CCN(C(=O)c3cc(OC)cc(OC)c3)CC2)cc1 | -2
COc1ccc(CCN=Cc2c(O)n(-c3c(Cl)cccc3Cl)c3ccccc23)cc1OC | 120*
SMILES | ER stress death
COc1ccc(C2CC(=O)C3=C(C2)Nc2ccccc2NC3c2ccccc2C)cc1 (stereo not given) | 99*
Cc1ccc(C)c(NC(=O)c2ccc([N+](=O)[O-])cc2)c1 | 7
CCOc1ccc(C2Nc3ccccc3NC3=C2C(=O)CC(c2ccccc2)C3)cc1 (stereo not given) | 100*
COc1cc(OC)cc(C(=O)N2CCN(Cc3ccccn3)CC2)c1 | 0
Cc1ccc(C2Nc3ccccc3NC3=C2C(=O)CC(c2ccccc2)C3)cc1 (stereo not given) | 49
C=CCn1c(SCC(=O)N2c3ccccc3C(C)(c3ccccc3)CC2(C)C)nnc1-c1ccncc1 (stereo not given) | 76*
COC(=O)C1C(=O)CC(C)(O)C(C(=O)OC)C1c1ccc(Br)cc1 (stereo not given) | 7
O=C1CCC(=O)N1c1ccc(Oc2cccc(Oc3ccc(N4C(=O)CCC4=O)cc3)c2)cc1 | 8
COC(=O)CCC(=O)Nc1ccc(C)cc1C | 2
O=C1/C(=N\n2cnnc2)c2ccccc2N1Cc1ccccc1 | 1
COc1cc2c(cc1OC)C(CC(=O)Nc1ccc(C)cc1C)=NC(C)(C)C2 | 53*
COc1ccc(C2CC(=O)C3=C(C2)Nc2ccccc2NC3c2ccc(OC)c(Br)c2)cc1 (stereo not given) | 96*
Cc1cc(NC(=O)c2ccc(-c3ccc(Cl)cc3)o2)ccc1NC(=O)c1ccco1 | 62*
O=C1CC(c2ccc(Cl)cc2)CC2=C1C(c1cc3c(cc1[N+](=O)[O-])OCO3)Nc1ccccc1N2 (stereo not given) | 84*
Cc1nc(C)c(-c2csc(Nc3ccc(O)cc3)n2)s1 | 2
COCCNC(=O)COc1ccc(Br)c(C)c1 | 1
O=C(c1ccc(-c2ccccc2)cc1)N1CCN(Cc2ccc(Cl)cc2)CC1 | 98*
COc1ccc(OC)c(NC(=O)CN(c2ccc(Br)cc2)S(C)(=O)=O)c1 | 4

From PubChem
